Composite z-score, z-score and composite Z-score data for five compounds are collected here from PubChem BioAssay.

Active and inactive are the calls of the source.

Assay [1] deals with Human papillomavirus type 1a protein E7 (residues 44-93). Description: small molecules binding HPV E7 44-93 – biochemical, small-molecule microarray, residues 44-93, 635 nm fluorescence, primary screen (AID 1108).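 Also: E7 fragment applied at 1 µg/mL in TBST for 1 h at 4 C; score combines spot fluorescence with its signal to noise ratio.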 Particulars: fluorescence 635 nm, higher = more signal.
Assay [2] is described as follows: hepatitis C replication reporter changes, two-sided – Huh7 cells, luciferase reporter, HCV replication inhibitor project, primary screen (AID 1109).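 Also: huh7 hepatoma cells harbouring a luciferase neomycin HCV replicon reporter; luciferase luminescence as measure of HCV replicon replication; test concentration not given here.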 Particulars: Huh7 HCV replicon luciferase reporter, 48 h; higher = more signal.
Assay [3] deals with Left-right determination factor 2 (Homo sapiens) (UniProt O00292). As to the kind of experiment: small molecules binding LEFTY2 protein – biochemical, small-molecule microarray, 635 nm fluorescence scan, primary screen (AID 1110). Particulars: higher = more signal.
The target of assay [4] is Calmodulin-1 (Homo sapiens) (UniProt P0DP23). Description: small molecules binding calmodulin-1 with EGTA – biochemical, small-molecule microarray, Cy5-labelled CALM1, profiling panel (AID 1111).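 Also: labelled calmodulin applied in Tris saline Tween buffer holding calcium plus EGTA and DTT.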 Particulars: Cy5-CALM1 binding fluorescence, higher = more signal.
Assay [5] shares this target. As to the kind of experiment: small molecules binding Ca-loaded calmodulin-1 – biochemical, small-molecule microarray, Cy5-labelled CALM1, plus calcium, artefact control for SMM control-protein annotation, profiling panel (AID 1112).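 Also: score merges spot fluorescence with signal to noise from triplicate slides.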 Particulars: Cy5-CALM1 binding fluorescence, higher = more signal.
A short description of assay [6]: probe aWnt5a binding to arrayed compounds – biochemical, biotinylated probe, 635/667 nm fluorescence, primary screen (AID 1113).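 Also: score merges 667 nm fluorescence intensity with signal-to-noise per printed feature.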 Particulars: small-molecule microarray, higher = more signal.
Assay [7] is described as follows: probe aShh binding to arrayed compounds – biochemical, biotinylated probe, 635/667 nm fluorescence, primary screen (AID 1114).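 Also: probe is biotin-labelled aShh protein from a stem cell growth factor screen; measures binding of labelled protein to compounds printed on the slide; score merges feature fluorescence at 667 nm with signal-to-noise.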 Particulars: small-molecule microarray, higher = more signal.
The nature of assay [8]: probe aNog binding to arrayed compounds – biochemical, biotinylated probe, 635/667 nm fluorescence, primary screen (AID 1115).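 Also: probe is biotinylated aNog protein used at 0.15 µg/mL for 1 h at 4 C; z-score combines 667 nm fluorescence of each spot with its signal to noise.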 Particulars: small-molecule microarray, higher = more signal.
Assay [9] deals with Torsin-1A-interacting protein 1 (Homo sapiens) (UniProt Q5JTV8). Description: compound microarray binding of lysate hLAP1 – cell lysate, small-molecule microarray, COS7 lysate, 635/667 nm fluorescence, primary screen (AID 1116). Particulars: 635 nm fluorescence, higher = more signal.
The target in assay [10] is Alpha-bungarotoxin (Bungarus multicinctus) (UniProt P60615). As to the kind of experiment: compounds binding labelled alpha-BTX control protein – biochemical, small-molecule microarray, Alexa647 label, 635/667 nm fluorescence, artefact control for SMM control protein annotation, profiling panel (AID 1117). Particulars: alpha-BTX-A647 binding fluorescence, higher = more signal.

Assay [11] addresses Albumin (Bos taurus) (UniProt P02769). Description: compounds binding labelled BSA control protein – biochemical, small-molecule microarray, Alexa647 label, 635/667 nm fluorescence, artefact control for SMM control protein annotation, profiling panel (AID 1118).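 Also: score merges 667 nm emission intensity and signal-to-noise per printed compound spot.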 Particulars: BSA-A647 binding, fluorescence 635 nm, higher = more signal.
A short description of assay [12]: probe aXIP binding to arrayed compounds – biochemical, NeuroSMM set, 635/667 nm fluorescence, primary screen (AID 1119).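 Also: probe is the protein aXip251-270 applied at 1 µg/mL to compound-printed slides; binding of probe to printed compounds measured as 667 nm fluorescence plus signal to noise.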 Particulars: small-molecule microarray, higher = more signal, called active from +8 up or from −8 down.
Assay [13] is described as follows: probe aNOTCH3 binding on compound microarray – biochemical, small-molecule microarray, 635/667 nm fluorescence, primary screen (AID 1120).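 Also: probe is a biotin-tagged antibody raised against NOTCH3 rather than NOTCH3 protein; score merges spot fluorescence near 667 nm with spot signal to noise.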 Particulars: higher = more signal.
Assay [14] can be described thus: probe aNOTCH2 binding on compound microarray – biochemical, small-molecule microarray, 635/667 nm fluorescence, primary screen (AID 1121).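 Also: score merges feature fluorescence read at 667 nm with its signal to noise.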 Particulars: higher = more signal.
The target in assay [15] is Carbonic anhydrase 2 (Homo sapiens) (UniProt P00918). Description: compounds binding carbonic anhydrase 2 – biochemical, small-molecule microarray, Alexa647-labelled CAII, profiling panel (AID 1122). Particulars: CAII-A647 binding fluorescence, higher = more signal.
Assay [16] in a line: COS7 lysate on small-molecule microarray, probe aHis, 635 nm (AID 1123).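 Also: z-score combines 667nm fluorescence intensity with signal-to-noise per printed compound spot.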 Particulars: COS7 cell lysate, fluorescence, higher = more signal.
A short description of assay [17]: probe aLAP1 signal on lysate-treated microarray – cell lysate, small-molecule microarray, COS7 lysate, primary screen (AID 1124).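 Also: lysate comes from COS7 cells expressing LAP1 and is applied at 0.3 µg/mL; score merges spot fluorescence near 667 nm with signal-to-noise over triplicate slides.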 Particulars: probe aLAP1, fluorescence, higher = more signal.
Assay [18] has as its system Sam68 (KHDRBS1). Description: compounds binding KHDRBS1 protein – biochemical, small-molecule microarray, 635 nm fluorescence, primary screen (AID 1125).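 Also: score merges 667 nm channel intensity with signal to noise over triplicate slides.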 Particulars: higher = more signal.
Assay [19] deals with Chordin-like protein 2 (CHRDL2). Description: compounds binding chordin-like 2 – biochemical, small-molecule microarray, 635 nm fluorescence, primary screen (AID 1126).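 Also: printed compound slides probed with Chrdl2 protein at 4 µg/mL for 1 h at 4 C; score merges 667 nm emission intensity with signal to noise over three replicate slides.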 Particulars: fluorescence 635 nm, higher = more signal.
Assay [20] addresses Concanavalin-A (Canavalia ensiformis) (UniProt P02866). As to the kind of experiment: compounds binding concanavalin A lectin – biochemical, small-molecule microarray, Alexa647 label, 635 nm, artefact control for SMM control protein annotation, primary screen (AID 1127).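 Also: z combines 667 nm emission intensity with signal-to-noise across three replicate slides.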 Particulars: ConA-A647 binding fluorescence, higher = more signal.

Sequence of Torsin-1A-interacting protein 1 (Homo sapiens) (Q5JTV8 whole entry, looked up): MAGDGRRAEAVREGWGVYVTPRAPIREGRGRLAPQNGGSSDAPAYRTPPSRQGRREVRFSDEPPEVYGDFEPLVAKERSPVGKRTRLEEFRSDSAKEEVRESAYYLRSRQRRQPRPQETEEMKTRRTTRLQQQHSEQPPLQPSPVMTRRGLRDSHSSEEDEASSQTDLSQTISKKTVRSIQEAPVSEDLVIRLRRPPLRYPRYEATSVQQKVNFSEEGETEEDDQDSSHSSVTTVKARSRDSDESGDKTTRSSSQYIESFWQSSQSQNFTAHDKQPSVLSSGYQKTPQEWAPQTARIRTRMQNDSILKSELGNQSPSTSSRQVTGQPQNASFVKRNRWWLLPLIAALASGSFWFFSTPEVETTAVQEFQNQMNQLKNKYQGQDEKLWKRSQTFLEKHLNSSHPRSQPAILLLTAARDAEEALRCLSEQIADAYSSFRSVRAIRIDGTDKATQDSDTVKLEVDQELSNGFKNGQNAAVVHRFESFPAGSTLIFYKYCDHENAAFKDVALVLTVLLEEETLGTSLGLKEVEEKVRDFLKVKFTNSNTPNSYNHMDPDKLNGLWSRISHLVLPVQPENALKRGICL
Sequence of Concanavalin-A (Canavalia ensiformis) (P02866 whole entry, looked up): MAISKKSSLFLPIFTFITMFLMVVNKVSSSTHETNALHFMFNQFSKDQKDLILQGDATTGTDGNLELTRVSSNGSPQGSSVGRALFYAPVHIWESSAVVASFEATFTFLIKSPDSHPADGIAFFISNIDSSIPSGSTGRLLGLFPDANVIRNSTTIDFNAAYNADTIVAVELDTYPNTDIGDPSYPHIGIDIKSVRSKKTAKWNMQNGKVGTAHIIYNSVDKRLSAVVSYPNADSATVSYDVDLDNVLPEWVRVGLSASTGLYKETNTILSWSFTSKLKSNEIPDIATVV
Sequence of Alpha-bungarotoxin (Bungarus multicinctus) (P60615 whole entry, looked up): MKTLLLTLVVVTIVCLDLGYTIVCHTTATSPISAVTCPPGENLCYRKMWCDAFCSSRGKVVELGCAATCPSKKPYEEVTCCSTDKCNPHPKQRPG
Sequence of Albumin (Bos taurus) (P02769 whole entry, looked up): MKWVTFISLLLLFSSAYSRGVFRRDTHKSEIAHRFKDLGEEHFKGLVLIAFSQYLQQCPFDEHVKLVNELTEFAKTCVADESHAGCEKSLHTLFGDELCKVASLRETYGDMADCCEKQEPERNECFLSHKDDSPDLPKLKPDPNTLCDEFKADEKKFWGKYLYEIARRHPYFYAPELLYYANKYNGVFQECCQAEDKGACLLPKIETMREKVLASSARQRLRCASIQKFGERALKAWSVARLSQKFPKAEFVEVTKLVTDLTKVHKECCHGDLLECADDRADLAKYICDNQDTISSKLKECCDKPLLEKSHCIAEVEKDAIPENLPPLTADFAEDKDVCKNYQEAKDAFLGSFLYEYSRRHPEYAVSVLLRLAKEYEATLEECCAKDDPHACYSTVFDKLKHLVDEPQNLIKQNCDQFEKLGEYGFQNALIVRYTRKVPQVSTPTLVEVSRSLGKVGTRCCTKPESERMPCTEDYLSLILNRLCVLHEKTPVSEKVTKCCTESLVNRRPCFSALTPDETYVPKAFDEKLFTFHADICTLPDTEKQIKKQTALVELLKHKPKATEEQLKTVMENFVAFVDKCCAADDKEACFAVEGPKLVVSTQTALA
Sequence of Left-right determination factor 2 (Homo sapiens) (O00292 whole entry, looked up): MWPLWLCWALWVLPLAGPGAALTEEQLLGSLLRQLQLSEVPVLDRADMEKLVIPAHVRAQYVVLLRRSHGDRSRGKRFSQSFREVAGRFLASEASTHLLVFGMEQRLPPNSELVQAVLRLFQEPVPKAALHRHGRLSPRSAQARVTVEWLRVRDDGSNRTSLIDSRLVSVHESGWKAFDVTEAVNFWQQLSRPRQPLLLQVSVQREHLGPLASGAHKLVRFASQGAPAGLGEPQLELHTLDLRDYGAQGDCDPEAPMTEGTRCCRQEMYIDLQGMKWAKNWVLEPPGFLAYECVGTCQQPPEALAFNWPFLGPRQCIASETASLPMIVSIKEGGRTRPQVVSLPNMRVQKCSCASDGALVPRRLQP

In the case of `O=C1[C@H]2[C@H]3[C@H](O)[C@H](O)CC(=NO[C@@H]4O[C@H](CO)[C@@H](O)[C@H](O)[C@H]4O)[C@@H]3CC[C@H]2C(=O)N1C1CCCCC1`, the composite z-score in assay [1] was 0.578; in [3], 0.616; in assay [4], 0.159; in assay [5], -0.616; in [6] it was 0.0101; in assay [7] it was -0.0593. Moreover, the composite z-score is -0.198 in [8]; 0.0912 in [9]; 0.0069 in [10]; -0.156 in [11]; 0.0876 in assay [13]; -0.141 in assay [14]. The composite z-score was -0.121 in [15]; 0.139 in assay [16]; -0.1 in [17]; 0.317 in assay [18]; 0.629 in assay [19]; 0.601 in [20]. Also, in assay [2], the z-score is -0.0851. In addition, the composite Z-score in [12] was 0.178 (inactive).
For `CCOC(=O)[C@H](Cc1ccccc1)NC(=O)CCC1CC(OC(=O)NCCc2ccc(F)cc2)CC2(CCCC(COC(=O)NCCC(C)C)O2)O1` (stereo not given in full), the composite z-score was 1.4 in assay [1]; 0.676 in assay [3]; -0.0594 in [4]; -0.478 in assay [5]; -0.164 in assay [6]; -0.253 in [7]. Besides, the composite z-score in [8] is -0.0524; in [9], 0.523; in assay [10], 0.633; in assay [11] it was 0.508; in assay [13] it was 0.0939; in assay [14], -0.114. Further, the composite z-score was 0.28 in [15]; 1.17 in [16]; -0.0236 in assay [17]; 1.31 in [18]; 0.0858 in [19]; 0.831 in assay [20]. This compound also registered a z-score in assay [2] of -0.833. The composite Z-score in assay [12] is 1.05 (inactive).
Take `CCOC(=O)[C@H](CC(C)C)NC(=O)CCC1CC(OC(=O)NCc2ccc3c(c2)OCO3)CC2(CCCC(COC(=O)NCCC(C)C)O2)O1` (stereo not given in full): the composite z-score was -0.527 in [1]; 0.0162 in assay [3]; -0.344 in assay [4]; -0.365 in assay [5]; -0.184 in [6]; -0.283 in assay [7]. For the same compound, the composite z-score in assay [8] was -0.295; in [9] it was 0.0461; in [10], 0.0789; in [11], 0.42; in assay [13], -0.0555; in assay [14], -0.112. Besides, the composite z-score in assay [15] was 0.515; in [16], 0.298; in assay [17], 0.0199; in assay [18] it was -0.557; in assay [19], -0.085; in [20], -0.746. In assay [2], this compound registered a z-score of 0.752. Moreover, the composite Z-score in assay [12] was 0.231 (inactive).
As to `COc1ccc(COC(=O)NN=C2C[C@@H](O)[C@@H](O)[C@@H]3[C@@H]4C(=O)N(C[C@@H]5CCCO5)C(=O)[C@@H]4CC[C@H]23)cc1`, the composite z-score in assay [1] is -0.491; in [3] it was -0.34; in assay [4], -0.325; in assay [5], 0.237; in assay [6], 0.0162; in [7] it was -0.138. For the same compound, the composite z-score in assay [8] is -0.103; in assay [9], 0.656; in [10] it was 0.418; in [11] it was 0.533; in [13], 0.0562; in assay [14], -0.0811. Further, the composite z-score in assay [15] was -0.283; in assay [16], 0.121; in assay [17], -0.341; in [18], -0.624; in assay [19], 0.144; in [20] it was -0.826. The z-score in assay [2] was -0.186. Also, the composite Z-score in assay [12] was -0.713 (inactive).
`O=C1CCCC=C1C(O)COCc1ccccc1` (stereo not given): the composite z-score was -1.61 in assay [1]; -0.0061 in assay [3]; -0.0384 in [4]; -1.3 in assay [5]; 0.026 in [6]; -0.269 in assay [7]. The composite z-score in [8] is -0.172; in assay [9] it was 0.381; in assay [10] it was 0.032; in assay [11], 0.411; in assay [13], -0.154; in assay [14], -0.157. For the same compound, the composite z-score in assay [15] was -0.213; in assay [16], 0.428; in assay [17] it was 0.08; in [18] it was -1.01; in assay [19] it was -0.137; in assay [20], 0.999. Besides, in assay [2], the z-score was -0.45. The composite Z-score in assay [12] is 0.16 (inactive).
